# SKKanGAS inh = SKKanGAS growth inhibition. S. pyogenes SKKanGAS, kanamycin growth, BacTiter-Glo, 6 h. inhibition, % at 7.5 µM. hit rate 1.3% among 300,000. AID 1662;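 active = mean replicate score, as percent of positive control median, at least 50; inconclusive = mean below 50 but one replicate at or above 50; inactive = mean and every replicate below 50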;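 note: strain carries kanamycin resistance gene driven by streptokinase promoter and grows in 40 µg/ml kanamycin; loss of luminescence reflects streptokinase promoter inhibition or plain growth inhibition; 0% = median of DMSO wells and 100% = positive control at its reference dose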
# CSC inhib = blocks cancer stem cells | hit rate 1.1% among 300,000 | cancer stem cell-like cells viability, luminescence | inhibition, % at 7.5 µM; in the data active = inhibition above about 75%; inconclusive = no clear call, values can overlap the other calls; tested in HMLE shEcad cells
# aSyn UTR inh = MLPCN primary screen, SNCA 5' untranslated region; alpha-synuclein 5'UTR reporter, inhibitor activity; inhibition, % (tested at 7.5 µM); hit rate 0.82% among 300,000; in the data active = inhibition above about 60%; inconclusive = no clear call, values can overlap the other calls;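 note: H4 neuroglioblastoma cells stably carrying SNCA 5'UTR luciferase fusion; 0% = DMSO wells and 100% = positive control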
# IEC-6 cytotox = kills IEC-6 intestinal cells in KLF5 counter-screen; IEC-6 cytotoxicity, luminescence viability; AID 1825; hit rate 0.78% among 290,000; inhibition, % at 5 µM; in the data active = inhibition above about 22%;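 note: 0% = plate median of test compound wells and 100% = cytotoxic reference compound wells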
# KLF5 inhibitor = inhibitors of KLF5 expression; DLD-1 KLF5 promoter-luciferase reporter, luminescence; inhibition, % at 5 µM; hit rate 0.23% among 290,000;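 active = inhibition above a per-plate limit of that plate's mean compound inhibition plus 3 SD, cut at about 60% in these data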;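 note: 0% = DMSO wells and 100% = LY294002 at 200 µM; higher means less KLF5 promoter-driven luciferase light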
# Active calls of the source: *; ? = inconclusive; · = not tested or not shown; + = active, no number. Shown are actives, neighbours in structure and some others; about 3% of the full set was active somewhere.
SMILES,SKKanGAS inh,CSC inhib,aSyn UTR inh,IEC-6 cytotox,KLF5 inhibitor
COc1cc(OC)cc(-c2c(-c3cccs3)c3cc(-c4ccn[nH]4)ccc3n2C)c1,·,87.1*,·,·,·
CCN(CC)C(=S)SCC(=O)Nc1nc(-c2ccccc2)c(-c2ccccc2)o1,83.3*,10.1,-1.8,2.1,-19.4
c1ccc(-c2cn3nc4c(nc3n2)CCCC4)cc1,14.3,11.2,109.3*,4.1,-39.1
O=C(CSc1nnc2ccc(-c3ccccn3)nn12)Nc1ccccc1F,-5.5,-5.4,-3.9,·,·
COC(=O)c1sc(N2C(=O)C(O)=C(C(=O)c3ccc(C)o3)C2c2ccc([N+](=O)[O-])cc2)nc1C (centres undefined),63.2*,-6.2,-8.3,-5.0,-19.4
CC(C)C[C@H](NC(=O)c1nc[nH]c1C(=O)N[C@@H](CC(C)C)C(=O)OC(C)(C)C)C(=O)OC(C)(C)C,87.2*,-1.2,54.2,·,·
CCNC(=O)c1ccc(NC(=O)CC2SC(N3CCCC3)=NC2=O)cc1 (centres undefined),1.1,-17.4,5.0,·,·
CCc1ccc([C@@H]2CC=C(C(=O)O)[C@H](c3cccc(Cl)c3)N2S(=O)(=O)c2ccc(C)cc2)cc1,·,-3.0,·,·,·
CCCCNC(=O)c1sc(=S)n2c1[nH]c(=O)c1ccccc12,53.8*,26.5,-4.0,-2.9,-23.3
Cc1cccc(C)c1Nc1nc2ccccc2o1,-0.7,5.7,8.0,-3.9,18.4
COc1cc(/C=C(/C#N)c2nc3ccccc3[nH]2)ccc1OCC(=O)Nc1ccccc1C(C)C,31.0,99.8*,103.5*,-2.4,1.9
COc1ccc(N2CC(C(=O)N/N=C/c3cc([N+](=O)[O-])ccc3O)CC2=O)cc1 (centres undefined),68.5*,-1.8,26.9,0.7,-32.2
COCCC(=O)N1CCCC(C(=O)c2ccc(C(F)(F)F)cc2)C1 (centres undefined),0.1,-6.6,1.7,-4.8,-26.5
Cc1cccc(CS(=O)(=O)c2nnc([C@H](Cc3ccccc3)NC(=O)OC(C)(C)C)o2)c1,78.8*,94.8*,-12.1,19.3,1.9
CCc1ccccc1NC(=O)CN1CCN(C(=O)CNC(=O)c2ccc(N3CCCC3=O)cc2)CC1,·,-2.8,·,·,·
COC(=O)c1cc(OC(=O)c2ccc(=O)[nH]c2)cc(C(=O)OC)c1,3.1,-20.0,-0.5,-5.3,-10.9
CCN=C1S/C(=C\c2ccc(O)c(OCC)c2)C(=O)N1CC,3.1,66.5,68.2*,6.7,-18.4
CCCc1nc2ccccc2c(=O)n1CCc1ccccc1,-1.7,-6.8,4.4,-0.5,-3.9
Cc1ccccc1NC(=O)Cn1nnc(C(=O)NCc2ccco2)c1N,2.6,24.1,-3.8,2.5,15.8
C/C(=N\NC(N)=S)c1cc(-c2ccccc2)c(-c2ccccc2)s1,28.2,99.4*,-7.6,-2.5,-17.8
CCN(CC)c1ccc(C(=O)OCc2cc(=O)oc3cc(O)ccc23)cc1,51.2*,84.2*,116.9*,0.7,2.7
CSC1=C(C#N)C(c2ccc(Cl)cc2)C2=C(CC(C)(C)CC2=O)N1 (centres undefined),7.7,31.2,71.1*,·,·
CN(C(=O)CC1C(=O)NCCN1Cc1ccc(F)c(F)c1)C1CCOCC1 (centres undefined),0.9,6.1,8.6,-4.8,-0.3
Cc1cc(C)n(C(C)CC(=O)Nc2ccc3c(c2)OCO3)n1 (centres undefined),-0.1,-8.9,-15.6,-5.5,-25.6
COC(=O)c1ccc(C)c(NC(=O)CCCN2C(=O)NC(C)(C)C2=O)c1,·,-8.4,·,·,·
SMILES,SKKanGAS inh,CSC inhib,aSyn UTR inh,IEC-6 cytotox,KLF5 inhibitor
O=C(O)c1ccccc1N/N=C\c1ccnc2ccccc12,14.7,35.5,76.2*,2.4,-116.4
O=C(Nc1nccs1)c1sc2cc(Cl)ccc2c1Cl,66.3*,53.5,-115.2,-6.8,-14.0
CCCc1nc(NCCO)c(C#N)c2c1CCCC2,-2.4,-13.4,37.3,-2.4,-38.6
COc1cc(Br)cc(/C=C/c2ccc3cccc(O)c3n2)c1O,101.5*,91.7*,27.4,-11.0,-33.9
CC(=O)OCC1=C(C(=O)O)N2C(=O)C(NC(=O)c3ccc(COc4cccc(Cl)c4Cl)o3)C2SC1 (centres undefined),71.6*,64.0,-1.9,0.7,-17.7
O=C(Nc1nnc(N2CCCCCC2)s1)c1cc(-c2ccc(Br)cc2)on1,26.4,56.0,-20.1,0.9,-8.0
O=[N+]([O-])c1ccc(COc2ccc(-c3[nH]ncc3-c3ccccc3)c(O)c2)cc1,18.2,118.4*,-13.4,-1.4,2.8
O=C(Nc1ccc2c(c1)OCO2)c1cc(-c2cccc(O)c2)on1,11.8,100.2*,24.0,2.1,-62.3
Cn1c(C(=O)N2CCN(c3ccc([N+](=O)[O-])cc3)CC2)cc2c(=O)[nH]c3ccccc3c21,74.9*,·,11.1,3.0,-19.7
CC(C)Cc1cc(C(=O)Nc2ccc3c(c2)OCO3)no1,-3.4,121.5*,-183.8,2.5,-95.8
CC(OC(=O)C1CCCCC1)C(=O)Nc1cccc([N+](=O)[O-])c1 (centres undefined),·,-15.7,·,·,·
C=C(C)CNC(=S)Nc1cccc(S(=O)(=O)NC2=NCCC2)c1,-1.7,-11.8,-7.4,-0.1,-14.7
Cc1ccc(-c2nn(CC(=O)NCc3cc(-c4nn(C)c(=O)c5ccccc45)ccc3C)c(=O)c3ccccc23)cc1,35.7,-5.5,113.5*,0.4,-12.2
Cc1cccc(NC(=O)C(=O)NNC(=O)c2ccc(C(C)(C)C)cc2)c1,85.1*,8.2,-6.8,0.8,-31.5
O=C(/C(=C/O)N=Nc1ccc(Cl)cc1)c1ccncc1,-8.4,77.1*,-22.1,1.4,4.9
COc1ccccc1/C=C/c1nc2ccccc2c(=O)o1,-1.7,-13.2,-106.9,6.3,-127.4
Cc1nn(CCCC(=O)NCCCN2CCN(C)CC2)c(=O)c2c1sc1ccccc12,0.5,4.5,13.8,-0.7,2.4
Cc1nc(Nc2nc3ccccc3o2)nc2c1CCC2,17.3,1.1,71.1*,4.8,48.3
CC1SC2(NC1=O)C1CC3CC(C1)CC2C3 (centres undefined),8.5,3.2,3.0,-2.6,6.0
CCOC(=O)c1c(NC(=O)c2cccs2)sc(CC)c1-c1cccs1,59.6*,71.4,17.0,-1.2,-20.9
O=C(Nc1nnc(-c2ccc3c(c2)CCCC3)o1)C1COc2ccccc2O1 (centres undefined),99.4*,31.1,-38.9,-2.1,-28.5
Cc1ccc(CSc2nnc(SCC(=O)N/N=C/c3c[nH]c4ccccc34)s2)cc1,5.6,·,13.5,5.7,-17.1
CCCCCCc1cc2cc(S(=O)(=O)c3ccc(C)cc3)c(=O)oc2cc1O,16.3,89.1*,-14.4,3.2,-16.0
Cc1ccc(C)c(N(CC(=O)NCCc2ccccc2)C(=O)CCC(=O)Nc2ccccn2)c1,-3.3,·,19.9,1.9,-4.0
COC(=O)c1ccc(-c2ccc([C@H]3[C@H]4C=CC[C@@H](C)[C@@H]4C(=O)N3Cc3ccccc3)c(F)c2)cc1,32.1,-1.0,-12.3,·,·
Cc1nc(NC(=O)c2cccnc2Cl)sc1C,-8.5,-9.3,-31.7,·,·
O=C(NC1C2CC3CC(C2)CC1C3)c1ccc(Br)o1 (centres undefined),14.5,9.6,13.6,4.3,-25.4
O=c1cc(N2CCCCC2)c(-c2ccccc2)nn1Cc1ccc(Cl)cc1,94.2*,102.8*,37.3,0.9,-16.0
O=C(CSc1nc2cc(Cl)ccc2o1)NC1CC1,·,8.1,·,·,·
